An excerpt weighted towards active compounds, which were near 27% of everything screened.
CYP2C9 act: activators of human CYP2C9; P11712; actives 1.4% (n = 96,000); recombinant CYP2C9, luciferin-H conversion, luminescence; active compounds read high; factor 1 = untreated enzyme, 0 = blocked; activation factor at 5 µM;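 active = activation factor of 2 or more for CYP2C9 at a 5 µM dose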
CYP2C9 inhib: blocks human cytochrome P450 2C9; actives 20% (n = 96,000); AID 777; inhibition, % at 5 µM; CYP2C9 Supersomes, luciferin-H conversion, luminescence;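 active = blocking of liver enzyme CYP2C9 beyond about 50% at 5 µM, limit read from the data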
CYP2C19 act: cytochrome P450 2C19 (human) activation. recombinant CYP2C19, luciferin-H EGE luminescence; active compounds read high; 0 = fully inhibited enzyme, 1 = untreated enzyme. activation factor at 5 µM. 96,000 tested, under 10 active;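 active = activation factor of at least 2 at 5 µM in the primary screen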
EphB4 ephrin blk: EphB4-ephrin-B2 interaction antagonism. inhibition, % at 7 µM. P54760. actives 0.15% (n = 97,000). EphB4 LBD / TNYL-RAW-Alexa532 peptide, fluorescence polarization;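 active = inhibition above the screen-wide mean inhibition plus 3 SD, cut at about 15% in these data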
Target sequence (P54760 whole entry, looked up, the tested form may be a part): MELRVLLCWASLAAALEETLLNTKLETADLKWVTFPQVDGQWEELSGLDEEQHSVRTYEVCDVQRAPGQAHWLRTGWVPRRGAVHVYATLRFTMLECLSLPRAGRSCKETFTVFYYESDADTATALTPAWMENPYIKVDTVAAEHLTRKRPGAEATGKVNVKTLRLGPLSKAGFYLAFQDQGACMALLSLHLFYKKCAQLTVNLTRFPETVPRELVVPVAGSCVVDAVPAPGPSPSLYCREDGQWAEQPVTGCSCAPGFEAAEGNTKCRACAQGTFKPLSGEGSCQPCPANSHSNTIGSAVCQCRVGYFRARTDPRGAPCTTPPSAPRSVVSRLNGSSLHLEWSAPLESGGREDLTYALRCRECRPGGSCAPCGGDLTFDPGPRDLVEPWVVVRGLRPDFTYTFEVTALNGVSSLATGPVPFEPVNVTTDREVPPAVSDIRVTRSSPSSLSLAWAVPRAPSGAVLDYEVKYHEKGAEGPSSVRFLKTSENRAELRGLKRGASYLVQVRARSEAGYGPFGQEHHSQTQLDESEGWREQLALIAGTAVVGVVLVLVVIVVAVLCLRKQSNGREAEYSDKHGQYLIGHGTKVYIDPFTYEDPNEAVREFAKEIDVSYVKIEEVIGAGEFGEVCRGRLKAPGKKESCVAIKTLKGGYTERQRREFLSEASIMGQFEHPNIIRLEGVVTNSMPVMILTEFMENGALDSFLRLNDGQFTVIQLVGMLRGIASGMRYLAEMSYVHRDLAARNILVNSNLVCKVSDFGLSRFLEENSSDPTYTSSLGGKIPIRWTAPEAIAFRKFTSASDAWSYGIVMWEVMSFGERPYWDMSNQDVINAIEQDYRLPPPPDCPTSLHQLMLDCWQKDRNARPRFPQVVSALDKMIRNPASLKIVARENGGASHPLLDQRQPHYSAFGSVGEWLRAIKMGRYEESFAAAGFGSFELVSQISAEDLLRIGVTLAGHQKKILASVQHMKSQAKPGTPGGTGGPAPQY
CYP2C19 inh: blocks human cytochrome P450 2C19; P33261; CYP2C19 Supersomes, luciferin-H EGE luminescence, 30 min; inhibition, % at 5 µM; actives 21% (n = 96,000); AID 778;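 active = CYP2C19 inhibition above a set limit at 5 µM in the primary screen, cut at about 50% in these data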
Numbers stand for hits; – = inactive; · = not tested or not shown.

SMILES | CYP2C9 act | CYP2C9 inhib | CYP2C19 act | EphB4 ephrin blk | CYP2C19 inh
O=S(=O)(c1cccs1)N1CCN(CC(O)COC2CCCc3ccccc32)CC1 (stereo not drawn) | – | 62 | – | – | –
Cc1cc(C)c(S(=O)(=O)N2CCC(C(N)=O)CC2)cc1C | 2.3 | – | – | – | –
Cc1[nH]nc2ncc(C(=O)c3ccccc3O)cc12 | – | – | – | – | –
O=C(NCC(=O)N1CCC(N2CCCCC2)CC1)C1CCCCC1 | – | – | – | – | –
Cc1ccc2c(C)nc(Nc3nc(CSc4nnnn4-c4ccccc4)cc(=O)[nH]3)nc2c1 | – | 88 | – | · | 60
CC1CN(C(=O)Nc2ccc3snnc3c2)c2ccccc21 (stereo not drawn) | – | 81 | – | · | 71
CCOc1cc(CNc2ccccc2SC)ccc1O | – | – | – | – | 66.9
CCOC(=O)CSc1nc2c(c(=O)[nH]c(=O)n2C)n1CCc1ccccc1 | – | – | – | – | –
Nc1nonc1-c1noc(N2CCOCC2)n1 | · | · | · | – | ·
O=C(Nc1cc(Oc2ccccc2)cc([N+](=O)[O-])c1)C12CC3CC(C1)CC(n1cnc(Cl)n1)(C3)C2 | – | 68.5 | – | – | 53.7
Cc1ccc2[nH]c3c(c2c1)CN(C(=O)CN1CCCc2ccccc21)CC3 | – | – | – | · | –
CCN(CC)c1ccc(CNc2ccc(Br)cn2)cc1 | – | 63 | – | – | 80
O=C(Nc1nc(-c2ccccc2)cs1)c1cccs1 | – | – | – | – | –
Cc1cccc(NC(=O)c2cc3n(n2)C(C(F)(F)F)CC(C2CC2)N3)c1C (stereo not drawn) | – | – | – | – | –
Cc1cc(C)nc(N2CCCC(C(=O)NC3CCCC3)C2)n1 (stereo not drawn) | – | – | – | – | 58.0
COc1ccccc1OCC(=O)Nc1ccc(O)cc1C(=O)O | – | – | – | – | –
Cc1cccc(-n2c(-c3csc(C)c3)n[nH]c2=S)c1 | – | – | – | – | –
CCC(=O)Nc1cc(C)c(NC(=O)c2ccco2)cn1 | – | – | – | – | –
O=C1/C(=C/c2cccc(F)c2)CSc2sccc21 | – | 54 | – | – | –
O=C(CCc1ccccc1)Nc1cccc(NC(=O)CCc2ccccc2)c1 | – | 88.1 | – | – | –
O=C(O)C1C2C=CC(O2)C1C(=O)NCc1ccc2c(c1)OCO2 (stereo not drawn) | · | · | · | – | ·
O=C(N/N=C/c1ccc([N+](=O)[O-])o1)c1cc(-c2ccncc2)nc2ccccc12 | – | 90 | – | – | 53
O=C(Cc1cccs1)Nc1cccc(-c2nc3ccccc3o2)c1 | – | 66.7 | – | – | –
Cc1ccc(CNC(=O)Cn2cncn2)cc1 | – | – | – | – | –
Cc1noc(C)c1S(=O)(=O)N1CCN(C(c2ccccc2)c2ccc(Cl)cc2)CC1 (stereo not drawn) | – | 77 | – | – | 75
SMILES | CYP2C9 act | CYP2C9 inhib | CYP2C19 act | EphB4 ephrin blk | CYP2C19 inh
CC(Oc1ccc(Cl)cc1Cl)C(=O)Nn1cnnc1 (stereo not drawn) | · | · | · | – | ·
CCC(=Nc1ccc(N)cc1)C1=C(O)C(C(=O)OC)C(C)(C)CC1=O (stereo not drawn) | – | – | – | – | –
CCOc1ccc(-c2nc(C#N)c(N3CCN(CC)CC3)o2)cc1 | – | – | – | – | –
COc1ccc2c(c1)c1ncn(CCN3CCNCC3)c(=O)c1n2C | – | – | – | – | –
COC(=O)c1ccccc1S(=O)(=O)N1CCC(c2nc3ccccc3o2)CC1 | – | 81.1 | – | – | 87.1
CC(C)c1ccc(NC2(C#N)C(=O)Nc3ccccc32)cc1 (stereo not drawn) | – | – | – | – | –
Cc1cc(NC(=O)CSc2nc3ccccc3[nH]2)no1 | – | – | – | – | –
CCC(C)N(C(=O)Cn1nnc2ccccc21)C(C(=O)NCc1ccco1)c1cccc(OC)c1 (stereo not drawn) | – | – | – | · | –
Cc1csc(-c2cnn(-c3ccccc3)c2NC(=O)c2cccc(F)c2)n1 | – | – | – | – | –
Cc1ccc(CN2CCN(Cc3ccccc3C(F)(F)F)CC2)cc1 | – | – | – | – | 64
O=C(O)CCC(=O)Nc1ccccc1C(=O)NCc1ccco1 | · | · | · | – | ·
Cc1nn2c(N3CCN(c4ccccn4)CC3)cc(C(C)C)nc2c1-c1ccccc1 | – | 61.7 | – | – | –
CCCCOP(=O)(c1ccc(N(C)C)cc1)C(O)c1ccncc1 (stereo not drawn) | – | 74 | – | – | 80
O=C(CCCn1c(=S)[nH]c2ccccc2c1=O)N1CCOCC1 | – | – | – | – | –
COCCNC(=O)c1onc(CSc2cccc(Cl)c2)c1C(=O)O | – | – | – | – | –
CCOc1ccc(-c2nnc(NC3=NCCCCC3)o2)cc1 | – | – | – | – | –
COc1cccc(/C=N/n2cncn2)c1OCC#N | – | – | – | · | 78
CC(=O)N1CCc2cc(S(=O)(=O)CCC(=O)N3CCc4ccccc4C3)ccc21 | – | – | – | – | –
Cc1oc(-c2ccccc2F)nc1CS(=O)(=O)CC(=O)NC1CCCC1 | – | 52 | – | · | –
CCOc1ccccc1N(C(=O)CNC(=O)c1ccco1)C(C(=O)NC1CCCC1)c1cccnc1 (stereo not drawn) | – | – | – | – | –
Cc1[nH]n(-c2ccc([N+](=O)[O-])cc2)c(=O)c1N=Nc1nc2ccccc2s1 | · | · | · | – | ·
COc1ccccc1S(=O)(=O)Cc1ccc(C(=O)NC(C)c2ccc3c(c2)OCCO3)o1 (stereo not drawn) | – | 62 | – | – | 52
Cn1nccc1/C=C(/C#N)S(=O)(=O)c1ccccc1 | – | – | – | – | –
CCCOc1ccc(Cc2nn[nH]n2)cc1 | – | – | – | · | 50.9
O=C(c1ccccc1)N(Cc1ccc2c(c1)OCO2)Cc1nc2ccccc2c(=O)[nH]1 | – | 89.7 | – | – | 91.9
SMILES | CYP2C9 act | CYP2C9 inhib | CYP2C19 act | EphB4 ephrin blk | CYP2C19 inh
COc1cc(NC(=O)CSc2nnnn2-c2ccccc2)cc(OC)c1OC | – | – | – | – | –
COc1ccccc1NC(=O)C1CCCCC1 | – | – | – | – | –
COc1ccc(S(=O)(=O)N(n2c(C)nnc2-n2nc(C)cc2C)S(=O)(=O)c2ccc(OC)cc2)cc1 | · | · | · | – | ·
O=C(O)C1CCCCC1C(=O)NC1CCCCC1 (stereo not drawn) | – | – | – | – | –
CCOC(=O)c1oc2c(O)c(O)ccc2c(=O)c1-c1nncn1-c1ccccc1 | – | – | – | – | –
COc1nc(Nc2ccc(OC)c(Cl)c2)nc(OC)n1 | – | – | – | – | –
O=C(Nc1ccc(Cl)cc1)N1CCCN(Cc2ccccc2F)C1 | – | – | – | – | –
Cc1ccc(NC(=O)c2c(-c3c(F)cccc3Cl)noc2C)cc1F | – | 92.0 | – | · | 83.4
O=C(O)c1cc2sccc2s1 | – | – | – | – | –
Cc1nc2c3c(-c4ccccc4)c(-c4ccccc4)oc3ncn2n1 | – | – | – | · | –
Cn1c(=O)oc2cc(S(=O)(=O)N3CCCC(C(=O)N4CC=C(c5ccccc5)CC4)C3)ccc21 (stereo not drawn) | – | – | – | – | 72.1
Cc1csc2nc(CSc3nc4ccccc4o3)c(Br)n12 | – | – | – | – | –

Screens: PubChem, several laboratories
